Test results published in the supplement of paper PMC12067093, “Discovery and optimisation of a covalent ligand for TRIM25 and its application to targeted protein ubiquitination” (Chemical Science, 2025).
The full data set covers some 21,000 targets. This sample favours those with the largest changes.

Compound: Cc1cc(ccc1-c1ccccc1)C(=O)N1CCCN(CC1)C(=O)CCl [compound 10]
Test: probe-labelled cysteine peptide fold change vs DMSO (competition) (log2 fold change); higher = less target engagement (more negative = stronger competition)
Conditions: THP-1, incubation time: 4 h
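Further: competitive profiling in live THP-1 cells: cysteine peptides tagged with an iodoacetamide desthiobiotin (IA-DTB) probe, intensity after compound treatment relative to DMSO-treated cells.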

Chain of UniProt Q8IY92 (Q8IY92 whole entry, looked up): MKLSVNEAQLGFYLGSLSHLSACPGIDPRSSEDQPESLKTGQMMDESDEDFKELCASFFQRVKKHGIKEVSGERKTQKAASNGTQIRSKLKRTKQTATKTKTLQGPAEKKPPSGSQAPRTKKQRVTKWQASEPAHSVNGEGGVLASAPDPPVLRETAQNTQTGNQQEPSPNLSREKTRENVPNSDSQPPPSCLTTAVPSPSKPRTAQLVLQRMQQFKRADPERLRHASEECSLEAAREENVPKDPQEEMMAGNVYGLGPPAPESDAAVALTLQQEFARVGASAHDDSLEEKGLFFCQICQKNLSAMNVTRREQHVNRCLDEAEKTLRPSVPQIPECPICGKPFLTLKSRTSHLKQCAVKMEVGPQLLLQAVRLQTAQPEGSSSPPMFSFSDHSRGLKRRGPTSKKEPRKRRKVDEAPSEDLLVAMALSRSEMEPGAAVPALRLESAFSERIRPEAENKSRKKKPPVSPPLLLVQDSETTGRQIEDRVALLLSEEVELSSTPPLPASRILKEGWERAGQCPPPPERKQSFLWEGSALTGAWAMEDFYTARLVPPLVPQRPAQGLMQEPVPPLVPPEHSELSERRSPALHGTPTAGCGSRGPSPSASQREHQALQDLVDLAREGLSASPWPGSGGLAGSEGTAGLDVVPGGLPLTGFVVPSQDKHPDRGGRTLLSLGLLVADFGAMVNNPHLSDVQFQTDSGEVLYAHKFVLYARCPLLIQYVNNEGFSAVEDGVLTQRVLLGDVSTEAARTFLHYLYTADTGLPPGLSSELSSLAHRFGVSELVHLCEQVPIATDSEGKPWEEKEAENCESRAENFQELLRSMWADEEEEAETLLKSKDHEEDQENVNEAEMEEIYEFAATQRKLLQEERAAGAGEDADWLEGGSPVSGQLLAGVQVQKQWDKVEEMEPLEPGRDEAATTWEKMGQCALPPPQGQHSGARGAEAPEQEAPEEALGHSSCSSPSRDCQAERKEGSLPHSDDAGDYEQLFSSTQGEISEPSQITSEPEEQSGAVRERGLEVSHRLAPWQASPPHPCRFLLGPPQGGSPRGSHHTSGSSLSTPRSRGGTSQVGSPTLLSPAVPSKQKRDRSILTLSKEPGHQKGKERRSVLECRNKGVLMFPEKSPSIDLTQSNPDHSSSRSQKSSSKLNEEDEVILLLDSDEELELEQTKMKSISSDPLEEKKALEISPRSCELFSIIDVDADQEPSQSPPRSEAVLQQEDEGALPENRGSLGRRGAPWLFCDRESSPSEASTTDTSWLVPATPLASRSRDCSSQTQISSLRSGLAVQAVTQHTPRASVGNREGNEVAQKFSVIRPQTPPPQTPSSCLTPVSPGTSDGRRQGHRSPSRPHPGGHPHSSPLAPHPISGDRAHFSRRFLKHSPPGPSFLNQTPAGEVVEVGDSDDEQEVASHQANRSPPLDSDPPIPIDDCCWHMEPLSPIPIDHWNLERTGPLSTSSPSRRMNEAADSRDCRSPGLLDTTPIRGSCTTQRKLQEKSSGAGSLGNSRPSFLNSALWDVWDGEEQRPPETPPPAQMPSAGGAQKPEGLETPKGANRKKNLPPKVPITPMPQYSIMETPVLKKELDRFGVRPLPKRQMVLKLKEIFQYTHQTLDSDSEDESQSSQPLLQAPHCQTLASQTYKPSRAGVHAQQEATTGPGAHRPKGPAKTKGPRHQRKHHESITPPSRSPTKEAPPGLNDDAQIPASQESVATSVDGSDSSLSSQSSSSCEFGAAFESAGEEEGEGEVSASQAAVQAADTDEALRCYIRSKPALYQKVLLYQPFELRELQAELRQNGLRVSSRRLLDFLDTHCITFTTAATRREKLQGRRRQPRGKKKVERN
Chain of UniProt Q9UHR5 (Q9UHR5 whole entry): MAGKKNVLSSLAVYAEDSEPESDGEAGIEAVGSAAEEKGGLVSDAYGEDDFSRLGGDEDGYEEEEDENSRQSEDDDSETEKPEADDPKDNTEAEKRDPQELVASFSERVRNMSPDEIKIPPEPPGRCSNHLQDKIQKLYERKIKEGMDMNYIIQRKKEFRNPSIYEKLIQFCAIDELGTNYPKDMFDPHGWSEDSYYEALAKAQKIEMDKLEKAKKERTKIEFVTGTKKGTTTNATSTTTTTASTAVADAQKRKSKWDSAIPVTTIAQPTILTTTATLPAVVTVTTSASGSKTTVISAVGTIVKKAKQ
Chain of UniProt O75643 (O75643 whole entry, looked up): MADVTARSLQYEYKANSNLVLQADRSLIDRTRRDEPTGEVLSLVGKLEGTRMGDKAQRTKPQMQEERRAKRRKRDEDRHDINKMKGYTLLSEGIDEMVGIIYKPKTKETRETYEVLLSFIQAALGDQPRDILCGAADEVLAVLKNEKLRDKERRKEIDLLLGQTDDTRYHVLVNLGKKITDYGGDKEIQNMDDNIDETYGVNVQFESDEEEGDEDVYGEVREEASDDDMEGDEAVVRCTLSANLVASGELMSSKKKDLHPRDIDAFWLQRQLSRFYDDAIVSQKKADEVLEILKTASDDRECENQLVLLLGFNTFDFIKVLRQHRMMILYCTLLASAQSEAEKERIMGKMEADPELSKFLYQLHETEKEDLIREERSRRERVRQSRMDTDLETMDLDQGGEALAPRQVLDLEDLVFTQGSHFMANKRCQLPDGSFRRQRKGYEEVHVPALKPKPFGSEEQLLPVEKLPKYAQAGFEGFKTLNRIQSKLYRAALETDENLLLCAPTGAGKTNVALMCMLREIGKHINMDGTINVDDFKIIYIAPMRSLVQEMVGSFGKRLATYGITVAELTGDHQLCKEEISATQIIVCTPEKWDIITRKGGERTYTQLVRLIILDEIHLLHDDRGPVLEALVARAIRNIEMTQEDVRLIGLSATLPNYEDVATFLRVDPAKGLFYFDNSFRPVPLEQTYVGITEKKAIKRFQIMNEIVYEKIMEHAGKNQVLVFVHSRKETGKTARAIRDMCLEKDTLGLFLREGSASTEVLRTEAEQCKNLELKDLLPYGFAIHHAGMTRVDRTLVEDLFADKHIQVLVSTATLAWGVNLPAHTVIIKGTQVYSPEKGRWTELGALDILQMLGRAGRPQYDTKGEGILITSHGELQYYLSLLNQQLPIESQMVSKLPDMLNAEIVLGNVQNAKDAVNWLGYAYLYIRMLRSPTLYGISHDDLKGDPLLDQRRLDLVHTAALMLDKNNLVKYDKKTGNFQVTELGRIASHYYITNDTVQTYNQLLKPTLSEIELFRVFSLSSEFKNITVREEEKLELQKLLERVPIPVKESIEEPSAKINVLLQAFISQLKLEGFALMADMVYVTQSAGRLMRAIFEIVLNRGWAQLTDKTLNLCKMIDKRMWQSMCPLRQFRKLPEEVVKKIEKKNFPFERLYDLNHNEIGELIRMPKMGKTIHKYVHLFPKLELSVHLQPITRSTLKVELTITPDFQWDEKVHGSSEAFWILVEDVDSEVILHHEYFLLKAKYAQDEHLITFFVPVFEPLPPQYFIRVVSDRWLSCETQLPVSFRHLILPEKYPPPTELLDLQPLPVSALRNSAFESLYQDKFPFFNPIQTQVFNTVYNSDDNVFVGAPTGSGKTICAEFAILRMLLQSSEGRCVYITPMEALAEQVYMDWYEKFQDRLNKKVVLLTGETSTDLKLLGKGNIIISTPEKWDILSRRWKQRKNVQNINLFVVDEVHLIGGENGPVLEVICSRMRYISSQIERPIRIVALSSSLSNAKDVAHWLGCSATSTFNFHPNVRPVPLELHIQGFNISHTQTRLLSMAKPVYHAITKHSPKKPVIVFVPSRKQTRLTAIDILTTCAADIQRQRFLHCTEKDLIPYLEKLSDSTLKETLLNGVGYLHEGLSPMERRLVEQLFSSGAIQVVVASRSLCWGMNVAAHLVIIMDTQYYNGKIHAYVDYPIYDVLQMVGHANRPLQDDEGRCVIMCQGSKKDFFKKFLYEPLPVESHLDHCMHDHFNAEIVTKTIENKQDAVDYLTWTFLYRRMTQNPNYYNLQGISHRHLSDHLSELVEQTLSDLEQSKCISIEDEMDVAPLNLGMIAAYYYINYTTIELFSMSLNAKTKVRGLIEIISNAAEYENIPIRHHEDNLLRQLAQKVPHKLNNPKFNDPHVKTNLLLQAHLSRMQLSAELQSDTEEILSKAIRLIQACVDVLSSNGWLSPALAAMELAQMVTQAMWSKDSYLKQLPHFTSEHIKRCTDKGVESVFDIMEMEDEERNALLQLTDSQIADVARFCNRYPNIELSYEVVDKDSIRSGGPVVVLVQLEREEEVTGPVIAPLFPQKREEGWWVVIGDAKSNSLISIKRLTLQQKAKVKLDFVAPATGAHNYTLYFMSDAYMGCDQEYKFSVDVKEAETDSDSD
Chain of UniProt O75940 (O75940 whole entry): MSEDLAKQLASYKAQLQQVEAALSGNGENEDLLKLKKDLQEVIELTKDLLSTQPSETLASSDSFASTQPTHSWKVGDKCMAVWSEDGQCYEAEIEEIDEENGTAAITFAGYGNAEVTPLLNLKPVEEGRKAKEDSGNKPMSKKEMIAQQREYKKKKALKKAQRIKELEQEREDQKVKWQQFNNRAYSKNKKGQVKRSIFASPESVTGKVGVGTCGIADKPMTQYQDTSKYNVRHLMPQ
Chain of UniProt P03973 (P03973 whole entry): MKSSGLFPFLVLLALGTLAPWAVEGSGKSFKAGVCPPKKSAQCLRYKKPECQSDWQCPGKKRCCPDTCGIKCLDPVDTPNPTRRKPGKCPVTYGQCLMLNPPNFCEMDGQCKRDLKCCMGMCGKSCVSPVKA
Chain of UniProt Q8WWV3 (Q8WWV3 whole entry, looked up): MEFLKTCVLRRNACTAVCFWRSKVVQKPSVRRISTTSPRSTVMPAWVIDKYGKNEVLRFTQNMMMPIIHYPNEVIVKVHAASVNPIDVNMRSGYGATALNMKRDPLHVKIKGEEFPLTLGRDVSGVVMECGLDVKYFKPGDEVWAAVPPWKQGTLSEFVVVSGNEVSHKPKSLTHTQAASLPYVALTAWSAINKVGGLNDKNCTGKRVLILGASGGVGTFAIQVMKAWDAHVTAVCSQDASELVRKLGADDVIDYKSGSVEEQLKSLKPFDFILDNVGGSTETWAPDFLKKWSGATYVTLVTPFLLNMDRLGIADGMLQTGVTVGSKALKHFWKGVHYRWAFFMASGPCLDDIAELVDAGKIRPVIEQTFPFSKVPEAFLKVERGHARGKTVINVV

Target	probe-labelled cysteine peptide fold change (10 µM)	probe-labelled cysteine peptide fold change (50 µM)
SLX4_Q8IY92_318_CLDEAEK (UniProt Q8IY92)	-0.0818	0.0245
RTN4IP1_Q8WWV3_130_DVSGVVMECGLDVK (UniProt Q8WWV3)	0.0949	0.461
SEC63_Q9UGP8_671_EQTLISMPYHVCTLK (UniProt Q9UGP8)	0.235	0.336
RPL11_P62913_150_TGCIGAK (UniProt P62913)	-0.0968	-0.152
RPL11_P62913_21+25_KLCLNICVGESGDR (UniProt P62913)	-0.0801	-0.334
SFSWAP_Q12872_307_CNRLEELMK (UniProt Q12872)	-0.382	-1.12
RPS6_P62753_83_GHSCYRPR (UniProt P62753)	-0.077	0.137
SCAF11_Q99590_506_KLENTGIEANVLCLESEISENILEK (UniProt Q99590)	-0.478	0.011
SATB1_Q01826_173_IQLHSCPK (UniProt Q01826)	-0.0552	-0.188
RPS6KA1_Q15418_432_ETIGVGSYSECKR (UniProt Q15418)	-1.06	-2.91
SLC39A10_Q9ULF5_598_NYLCIEEEK (UniProt Q9ULF5)	-0.213	-0.202
SAMM50_Q9Y512_403_THFFLNAGNLCNLNYGEGPK (UniProt Q9Y512)	0.022	0.169
SMCHD1_A6NHR9_444_YHPFLYDRETYPDDPCFPSK (UniProt A6NHR9)	-0.159	-0.206
SAE1_Q9UBE0_134_VDTEDIEKKPESFFTQFDAVCLTCCSR (UniProt Q9UBE0)	-0.00481	-1.27
RSBN1_Q5VWQ0_318_DEQLCR (UniProt Q5VWQ0)	-0.206	-0.556
SCCPDH_Q8NBX0_238_WPISYCR (UniProt Q8NBX0)	-0.242	-1.65

Target	probe-labelled cysteine peptide fold change (10 µM)	probe-labelled cysteine peptide fold change (50 µM)
RPS6KA3_P51812_436_EDIGVGSYSVCK<|>RPS6KA2_Q15349_429_EDIGVGSYSVCK (UniProt Q15349+P51812)	-0.569	-1.64
SAE1_Q9UBE0_295_YCFSEMAPVCAVVGGILAQEIVK (UniProt Q9UBE0)	-0.252	0.0287
SMYD5_Q6GMV2_136_LAATEQYHQVLCPGPSQDDPLHPLNK (UniProt Q6GMV2)	-0.0142	-0.404
SEPT5_Q99719_278_LYPWGIVEVENQAHCDFVK (UniProt Q99719)	0.194	0.135
SMC3_Q9UQE7_1134_CDPAPFYLFDEIDQALDAQHR (UniProt Q9UQE7)	0.416	0.52
SDCCAG8_Q86SQ7_236_CEIEESQLK (UniProt Q86SQ7)	0.069	-0.322
SMURF2_Q9HAU4_706_LFTIHQIDACTNNLPK (UniProt Q9HAU4)	-0.159	-0.59
SETD2_Q9BYW2_836_ISSNSFMNVHLESKPVICDSR (UniProt Q9BYW2)	0.115	0.0162
SF1_Q15637_282_CGGAGHIASDCK (UniProt Q15637)	0.0635	-0.0325
SAP30_O75446_184_AQLVEIVGCHFR (UniProt O75446)	0.0105	-0.181
SLPI_P03973_51+57_YKKPECQSDWQCPGK (UniProt P03973)	-0.847	-1.07
SMNDC1_O75940_214_VGVGTCGIADKPMTQYQDTSK (UniProt O75940)	0.155	-0.732
RNF20_Q5VTR2_960_CNAAFGANDFHR (UniProt Q5VTR2)	0.279	0.358
SAP30BP_Q9UHR5_127_CSNHLQDK (UniProt Q9UHR5)	-0.0884	-0.31
SNRNP200_O75643_1278_VVSDRWLSCETQLPVSFR (UniProt O75643)	-0.0123	-0.0331
RNH1_P13489_199_DSPCQLEALKLESCGVTSDNCR (UniProt P13489)	-0.339	-1.17
